Test results: PubChem BioAssay AID1159580 (chemical genetic matrix, 2015)
Several values for one entry are separate records, joined by “and”; a condition that tells them apart may be missing. Equal values may be shown once. The whole screen tested about 5,500 compounds, of which about 2,000 (36%) were called active. About 18% were inconclusive and are not listed. No stated cut-off is given here; in the data, active means normalized growth mostly below about 0.91 (no sharp cut-off); inconclusive means no clear call, values can overlap the other calls; inactive means mostly above about 0.92. The list shows a part of the results.

Assay: chemical genetic growth profiling, strain panel (AID 1159580);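 further: tested at 20 µM; growth read once vehicle control cultures reached saturation at 30 °C; 1 = growth at the plate median or of vehicle wells; lower values mean less growth of the strain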
Conditions: S. cerevisiae deletion strains, growth OD

Measured: normalized growth

CCN(CCO)CCCC(C)Nc1ccnc2cc(Cl)ccc12 (configuration not stated)
inactive: locus YAL013W, strain DEP1, hits give low values 1.01 | locus YAL021C, strain ccr4, hits give low values 1.03 | locus YAL026C, strain drs2, hits give low values 1 | locus YAL030W, strain snc1, hits give low values 0.997 | locus YBL061C, strain skt5, hits give low values 1 | locus YBR009C, strain hhf1, hits give low values 1.01 | locus YBR021W, strain FUR4, hits give low values 1 | locus YBR023C, strain chs3, hits give low values 0.998 | locus YBR171W, strain sec66, hits give low values 1.01 | locus YBR229C, strain ROT2, hits give low values 0.991 | locus YBR231C, strain swc5, hits give low values 1.01 | locus YBR279W, strain paf1, hits give low values 1.01 | locus YCL011C, strain gbp2, hits give low values 1 | locus YCL016C, strain dcc1, hits give low values 1 | locus YCL029C, strain bik1, hits give low values 1.01 | locus YCL061C, strain MRC1, hits give low values 0.993 | locus YCL069W, strain vba3, hits give low values 0.998 | locus YCR088W, strain abp1, hits give low values 0.997 | locus YDL005C, strain med2, hits give low values 0.994 | locus YDL035C, strain GPR1, hits give low values 1.02 | locus YDL040C, strain nat1, hits give low values 0.999 | locus YDL074C, strain BRE1, hits give low values 1.01 | locus YDL101C, strain DUN1, hits give low values 1.02 | locus YDL134C, strain PPH21, hits give low values 1 | locus YDL185W, strain tfp1, hits give low values 1.01 | locus YDL192W, strain arf1, hits give low values 1.01 | locus YDR001C, strain nth1, hits give low values 1 | locus YDR069C, strain doa4, hits give low values 1.01 | locus YDR101C, strain arx1, hits give low values 1.02 | locus YDR137W, strain rgp1, hits give low values 0.978 | locus YDR150W, strain NUM1, hits give low values 1.01 | locus YDR159W, strain sac3, hits give low values 0.999 | locus YDR162C, strain NBP2, hits give low values 1.01 | locus YDR195W, strain ref2 1 | locus YDR297W, strain sur2, hits give low values 1.01 | locus YDR318W, strain mcm21, hits give low values 1.03 | locus YDR334W, strain swr1, hits give low values 1.01 | locus YDR335W, strain msn5, hits give low values 0.999 | locus YDR388W, hits give low values 1.01 | locus YDR392W, strain spt3, hits give low values 1.03 | locus YDR502C, strain sam2, hits give low values 1.02 | locus YEL003W, strain gim4, hits give low values 1 | locus YEL037C, strain rad23, hits give low values 1.01 | locus YEL061C, strain CIN8 (second series), hits give low values 1.01 | locus YEL061C, strain CIN8, hits give low values 1.01 | locus YER015W, strain faa2, hits give low values 1.01 | locus YER016W, strain bim1, hits give low values 1 | locus YER110C, hits give low values 1.01 | locus YER111C, strain swi4, hits give low values 1 | locus YER155C, strain BEM2 (second series), hits give low values 1 | locus YER155C, strain BEM2, hits give low values 1.01 | locus YER167W, strain BCK2, hits give low values 1.01 | locus YFR010W, strain ubp6, hits give low values 1.01 | locus YGL078C, strain dbp3, hits give low values 1.02 | locus YGL086W, strain mad1, hits give low values 1.02 | locus YGL167C, strain pmr1, hits give low values 0.994 | locus YGL173C, strain kem1, hits give low values 0.996 | locus YGL227W, strain vid30, hits give low values 0.997 | locus YGL240W, strain doc1, hits give low values 1.01 | locus YGL248W, strain PDE1, hits give low values 0.993 | locus YGL253W, strain hxk2, hits give low values 0.999 | locus YGR078C, strain PAC10, hits give low values 1.03 | locus YGR135W, strain pre9, hits give low values 1.01 | locus YGR229C, strain SMI1, hits give low values 1.03 | locus YGR252W, strain gcn5, hits give low values 1.21 | locus YHR013C, strain ard1, hits give low values 1 | locus YHR027C, strain rpn1, hits give low values 0.988 | locus YHR030C, strain SLT2, hits give low values 1.01 and 0.985 | locus YHR079C, strain IRE1 (second series), hits give low values 1.01 | locus YHR079C, strain IRE1, hits give low values 0.99 | locus YHR094C, strain hxt1, hits give low values 1.01 | locus YHR129C, strain ARP1, hits give low values 1.01 | locus YHR142W, strain chs7, hits give low values 1 | locus YHR200W, strain rpn10, hits give low values 1.02 | locus YIL066C, strain RNR3, hits give low values 1.03 | locus YIL073C, strain SPO22, hits give low values 1.05 | locus YIL125W, strain kgd1, hits give low values 1 | locus YIR030C, strain dcg1, hits give low values 1.01 | locus YJL092W, strain hpr5, hits give low values 0.998 | locus YJL095W, strain BCK1 (second series), hits give low values 0.995 | locus YJL095W, strain BCK1, hits give low values 1.01 | locus YJL115W, strain asf1, hits give low values 1.01 | locus YJL129C, strain trk1, hits give low values 0.991 | locus YJL134W, strain LCB3, hits give low values 1.01 | locus YJL154C, strain vps35, hits give low values 1.01 | locus YJL164C, strain tpk1, hits give low values 1 | locus YJL166W, strain qcr8, hits give low values 1 | locus YJL168C, strain set2, hits give low values 1.01 | locus YJL187C, strain SWE1 (second series), hits give low values 1.02 | locus YJL187C, strain SWE1, hits give low values 0.999 | locus YJR043C, strain POL32, hits give low values 1.04 | locus YJR066W, strain TOR1, hits give low values 0.961
